# In PubChem BioAssay (NCATS):
# Values joined by “and” are separate entries in the source; they are usually repeats but may differ in a detail not shown here. Equal values may be shown once. Inconclusive results are not listed. Active and inactive are the calls of the source. Unless noted, no rule for the calls is given here.
# Experiments:
# [1] = qHTS profiling for inhibitors of Plasmodium falciparum (3D7) proliferation (AID 743322);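 also: infected erythrocytes exposed to compound for 72 h before lysis; 100% = DMSO vehicle wells and 0% = 0.29 µM artemisinin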; conditions: P. falciparum 3D7 proliferation; at 28.7 µM (top of the series)
# Summary of the method: (§1)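 Erythrocytes infected with P. falciparum (0.3% parasitemia, 2.5% hematocrit) incubated with compounds 72 h at 37 C, 5% CO2. Lysis with saponin/Triton buffer containing SYBR Green I, overnight at room temperature in the dark; DNA fluorescence (485/535 nm) normalised to 0.29 uM artemisinin and DMSO.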
# [2] = qHTS profiling for inhibitors of Plasmodium falciparum (DD2) proliferation (AID 743323); conditions: lower = more inhibition; at 28.7 µM (top of the series)
# Summary of the method: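 Parasite proliferation measured via DNA-dye fluorescence, as uninfected erythrocytes lack DNA. Cultures at 0.3% parasitemia and 2.5% hematocrit incubated 72 h with compound; signal scaled between vehicle and 0.29 uM artemisinin wells.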
# [3] = qHTS profiling of the MIPE4 collection as inhibitors of Plasmodium falciparum (3D7) proliferation (AID 743344);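 also: scaled between DMSO vehicle wells and 0.29 µM artemisinin as full inhibition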; conditions: P. falciparum 3D7 in erythrocytes, SYBR Green DNA fluorescence, 72 h
# Summary of the method: as §1
# [4] = qHTS profiling of the MIPE4 collection as inhibitors of Plasmodium falciparum (DD2) proliferation (AID 743345); conditions: P. falciparum Dd2 in erythrocytes, SYBR Green DNA, 72 h
# Summary of the method: as §1
# [5] = qHTS profiling of the MIPE4 collection as inhibitors of Plasmodium falciparum (DD2) proliferation (Rep 2) (AID 743346); conditions: P. falciparum Dd2 in erythrocytes, SYBR Green DNA, 72 h
# Summary of the method: as §1
# [6] = qHTS profiling of the MIPE4 collection as inhibitors of Plasmodium falciparum (HB3) proliferation (AID 743347);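 also: plate controls were DMSO vehicle wells for no effect and artemisinin wells for full effect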; conditions: P. falciparum HB3 in erythrocytes, SYBR Green DNA, 72 h; at 28.5 µM (top of the series) unless noted
# Summary of the method: as §1
# [7] = High-throughput drug toxicity screening in the BPDCN cell line Gen2.2 (AID 1224824); conditions: Gen2.2 BPDCN cells; at 45.8 µM (top of the series) unless noted;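 also: cells exposed to compounds for 48 h before reading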
# Summary of the method: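 Seed 500 exponentially growing Gen2.2 cells/well; add compounds by pin tool; incubate 48 h, 37 °C, 5% CO2; add CellTiter-Glo, 15 min RT; read luminescence. % activity vs DMSO (100%) and bortezomib (0%).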
# [8] = High-throughput drug toxicity screening in the BPDCN cell line Cal-1 (AID 1224825); conditions: Cal-1 BPDCN cell viability, qHTS; at 45.8 µM (top of the series) unless noted
# Summary of the method: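 Cal-1 cells, 500 per well in phenol-red-free RPMI with 10% FBS, exposed to compounds for 48 hours at 37C, 5% CO2. Viability read by CellTiter-Glo luminescence; percent activity normalized to DMSO (100%) and 9.2 uM bortezomib final (0%).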
# [9] = qHTS assay for measurement of the activity of small molecule inhibitors on Zika virus induced Caspase-3 activity in human iPSC derived neural progenitor cells (hNPCs) (AID 1224857; active = well fitted curve in the direction sought with a large enough effect; an effect the other way counts as inactive or inconclusive; also: % of control where 0% means no effect; nearly all actives have a fitted effect of over 65% in size)
# Summary of the method: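 Cells were plated at 350 per well and grown 16 to 20 hours. Compound pretreatment lasted one hour, after which ZIKV (2 FFU/cell) was added for 6 hours. Percent inhibition was normalized between uninfected and infected controls.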
# [10] = qHTS profiling for inhibitors of Plasmodium falciparum (HB3) proliferation (AID 743324; active = well fitted curve in the direction sought with a large enough effect; an effect the other way counts as inactive or inconclusive;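 also: 100% = DMSO vehicle wells and 0% = artemisinin-treated control wells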); conditions: Plasmodium falciparum HB3 blood-stage proliferation; at 28.7 µM (top of the series)
# Summary of the method: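 P. falciparum HB3 grown in erythrocytes (0.3% parasitemia, 2.5% hematocrit final) with compound for 72 h at 37 C, 5% CO2. Parasite DNA detected by SYBR Green after saponin/triton lysis overnight; normalized to 0.29 uM artemisinin and DMSO.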
# [11] = at 28.5 µM (top of the series) unless noted
structure (smiles),measurement,setting,value
C1Cc2[nH]nc(-c3nn[nH]n3)c2C1,remaining parasite growth % (stronger effect = lower value),[1],48.8%
same,"activity, percent of control",[2],98.8%
same,"parasite growth, % of DMSO control",[3]; [11],96.6%
same,"parasite growth remaining, % of DMSO control (lower = more inhibition)",[4]; [11],93.2%
same,"parasite growth, % of control (lower = inhibition)",[5]; [11],178%
same,"growth, % of control",[6],108%
same,"cell viability, % of control (lower = more cytotoxic)",[7],194%
same,viability (% of control),[8],98.5%
same,Potency,[9],inactive
C[C@H]1C[C@@H]2[C@@H]([C@@H](O)C[C@@]3(C)[C@H]2CC[C@]3(O)C(=O)CO)[C@@]2(C)C=CC(=O)C=C12,"parasite growth, % of DMSO control",[3]; at 9.64 µM (top of the series),78.1%
same,"parasite growth, % of DMSO control",[3]; at 28.5 µM (top of the series),59.3%
same,"parasite growth remaining, % of DMSO control (lower = more inhibition)",[4]; at 9.64 µM (top of the series),93.1%
same,"parasite growth remaining, % of DMSO control (lower = more inhibition)",[4]; at 28.5 µM (top of the series),84.7%
same,"parasite growth, % of control (lower = inhibition)",[5]; at 9.64 µM (top of the series),62.6%
same,"parasite growth, % of control (lower = inhibition)",[5]; at 28.5 µM (top of the series),62.7%
same,"cell viability, % of control (lower = more cytotoxic)",[7],111%
same,viability (% of control),[8],53.2%
same,Potency,[9],inactive
COc1ccc2c(c1)CC[C@@H](CN(C)CC(=O)O)[C@H]2c1ccccc1,remaining parasite growth % (stronger effect = lower value),[1],101%
same,"activity, percent of control",[2],98.6%
same,"parasite growth remaining, % of DMSO control (lower = more inhibition)",[4]; [11],35.4%
same,"parasite growth, % of control (lower = inhibition)",[5]; [11],28.4%
same,"growth, % of control",[6],24.2%
same,"cell viability, % of control (lower = more cytotoxic)",[7],39.9%
same,viability (% of control),[8],21.4%
same,Potency,[9],inactive
COc1ccc(-n2nc(C(N)=O)c3c2C(=O)N(c2ccc(N4CCCCC4=O)cc2)CC3)cc1,"parasite growth, % of DMSO control",[3]; [11],53.4%
same,"parasite growth remaining, % of DMSO control (lower = more inhibition)",[4]; [11],82.6%
same,"parasite growth, % of control (lower = inhibition)",[5]; [11],61.9%
same,"growth, % of control",[6],83.4%
same,"cell viability, % of control (lower = more cytotoxic)",[7],150%
same,viability (% of control),[8],104%
same,Potency,[9],inactive
O=C(NC1CCNCC1)c1[nH]ncc1NC(=O)c1c(Cl)cccc1Cl,remaining parasite growth % (stronger effect = lower value),[1],5.64% and 1.64%
same,"activity, percent of control",[2],9.64% and 5.01%
same,"remaining proliferation (% of control), lower = more inhibition",[10],9.9% and 2.81%
same,"parasite growth remaining, % of DMSO control (lower = more inhibition)",[4]; [11],11.4%
same,"parasite growth, % of control (lower = inhibition)",[5]; [11],22%
same,"growth, % of control",[6],8.44%
same,"cell viability, % of control (lower = more cytotoxic)",[7],5.14%
same,viability (% of control),[8],2.11%
same,Potency,[9],inactive
CCCCN1CCC(CNC(=O)c2c3n(c4ccccc24)CCCO3)CC1,"parasite growth, % of DMSO control",[3]; [11],25.9%
same,"cell viability, % of control (lower = more cytotoxic)",[7],110%
same,viability (% of control),[8],9.06%
same,Potency,[9],inactive
COc1cc(=C2C=c3ccccc3=N2)[nH]c1=Cc1[nH]c(C)cc1C,remaining parasite growth % (stronger effect = lower value),[1],2.05%
same,"activity, percent of control",[2],1.12%
same,"remaining proliferation (% of control), lower = more inhibition",[10],1.42%
same,"parasite growth remaining, % of DMSO control (lower = more inhibition)",[4]; [11],7.38%
same,"parasite growth, % of control (lower = inhibition)",[5]; [11],15.9%
same,"growth, % of control",[6],5.2%
same,"cell viability, % of control (lower = more cytotoxic)",[7],17.7%
same,viability (% of control),[8],3.02%
same,Potency,[9],inactive
C=CC(=O)Nc1cccc(Oc2nc(Nc3ccc(N4CCN(C)CC4)cc3)ncc2Cl)c1,"parasite growth, % of DMSO control",[3]; [11],8.39%
same,"parasite growth remaining, % of DMSO control (lower = more inhibition)",[4]; [11],16.8%
same,"parasite growth, % of control (lower = inhibition)",[5]; [11],34.6%
same,"cell viability, % of control (lower = more cytotoxic)",[7],8.16%
same,viability (% of control),[8],2.81%
same,Potency,[9],inactive
Cn1c(=O)n(-c2ccc(C(C)(C)C#N)cc2)c2c3cc(-c4cnc5ccccc5c4)ccc3ncc21,remaining parasite growth % (stronger effect = lower value),[1],1.17%
same,"activity, percent of control",[2],10.2%
same,"remaining proliferation (% of control), lower = more inhibition",[10],1.06%
same,"parasite growth, % of DMSO control",[3]; [11],5.06%
same,"parasite growth remaining, % of DMSO control (lower = more inhibition)",[4]; [11],7.73%
same,"parasite growth, % of control (lower = inhibition)",[5]; [11],6.52%
same,"growth, % of control",[6],2.31%
same,"cell viability, % of control (lower = more cytotoxic)",[7],8.42%
same,viability (% of control),[8],11.9%
same,Potency,[9],inactive
